About 83,000 compounds went through this panel and 20% of them were active in at least one assay; those are over-represented in the sample as a whole.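 Single-dose data. Exposure time 48 hours. Values below 10 considered active.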 Calls of active or inactive are those of the source.

Consider 32 compounds from PubChem BioAssay (NCI).

The first experiment relates to MALME-3M melanoma. Briefly: NCI-60 one-dose screen, 48 h (100 = growth as untreated, 0 = no growth, -100 = all killed). The note with it: 10 µM.
With `O=C(COc1cccc(/C=C2\CSc3ccccc3C2=O)c1)c1ccc(Cl)cc1`, the growth is -61.9% (active).
For `CCn1c(CSc2nc3ccccc3c(=O)n2CCc2ccccc2)n[nH]c1=S`, the growth is 97.2% (inactive).
`COc1ccc2nc3cc(Cl)ccc3c(NCCCNCCO)c2c1`: the growth is 17.8% (inactive).
`COc1ccccc1-n1c(-c2csc(NC(C)=O)n2)n[nH]c1=S`: the growth is 109% (inactive).
With `COc1cc(NC(=O)C2=C(N3CCOCC3)/C(=C/c3ccc(Cl)cc3)CC2)cc(OC)c1OC`, the growth is 93.6% (inactive).
Still for that read-out and setting: to `COc1ccc(-c2nn(-c3cccc(Cl)c3)cc2/C=C2\NC(=S)N(c3ccc(Cl)cc3)C2=O)cc1` belongs 19.1% (inactive).
For the compound `CC(=O)Nc1cc2c(cc1Cl)Cc1cc(Cl)ccc1-2`, the growth is 113% (inactive).
Same read-out and setting: to `Cc1ccc(C2=NN(c3ccc(S(C)(=O)=O)cc3)C(=O)CC2)cc1` belongs 45.5% (inactive).
In the case of `c1ccc(CCCCc2ccc3ccccc3n2)cc1`, the growth was 98.2% (inactive).
The same measure, in the same setting: to `COc1ccc2c(c1)C(=O)/C(=C/c1cccc(OCC(=O)c3ccc([N+](=O)[O-])cc3)c1)CO2` belongs 30.4% (inactive); to `NC(N)=N/N=C(\c1ccccc1)C(O)c1ccccc1` (centres undefined), 96.2% (inactive).
On the same count and under the same terms, as for `CSc1ccc(-c2cc(-c3ccc(NC(=O)CCCN4CCCC4)cc3)nc(-c3ccc(NC(=O)CCCN4CCCC4)cc3)c2)cc1`, the figure is 88.4% (inactive).

The next experiment deals with MDA-MB-231 breast. The experiment is described as above. The settings on record: 10 µM.
`O=C(COc1cccc(/C=C2\CSc3ccccc3C2=O)c1)c1ccc(Cl)cc1`: the growth was 68.8% (inactive).
Still for that read-out and setting: to `CCn1c(CSc2nc3ccccc3c(=O)n2CCc2ccccc2)n[nH]c1=S` belongs 82.8% (inactive); to `COc1ccc2nc3cc(Cl)ccc3c(NCCCNCCO)c2c1`, -53.8% (active); to `Cc1cc(Br)nnc1Br`, 92.7% (inactive).
The same measure, in the same setting: to `Cc1ccc(NC(=S)NNC(=S)Nc2ccc(C)cc2)cc1` belongs 72.5% (inactive); to `COc1ccc(C2CC(c3cccs3)=NN2c2ccc(S(N)(=O)=O)cc2)cc1` (centres undefined), 91.9% (inactive).
For `CC[N+](CC)=c1ccc2nc3c(cc(NCc4ccccc4)c4ccccc43)oc-2c1`, the growth was -69.6% (active).
The same measure, in the same setting: as for `COC1=CC(=O)OC(c2ccc(OC)cc2)C1` (centres undefined), the figure is 100% (inactive); as for `COc1ccccc1-n1c(-c2csc(NC(C)=O)n2)n[nH]c1=S`, 121% (inactive).
The same measure, in the same setting: as for `COc1cc(NC(=O)C2=C(N3CCOCC3)/C(=C/c3ccc(Cl)cc3)CC2)cc(OC)c1OC`, the figure is 91.6% (inactive); as for `C#CC(C)(O)[C@@H]1C[C@H](CC(=O)O)C1(C)C` (some centres undefined), 113% (inactive).
On to `COc1nc2c(c(=O)n1C)CN(c1ccccc1)C(=O)C(C)N2` (centres undefined), for which the growth was 98.3% (inactive).
On to `C=CCNCCN1C(=O)c2ccc3c4c(ccc(c24)C1=O)C(=O)N(CCNCC=C)C3=O`, for which the growth was 5.12% (active).
The same measure, in the same setting: as for `COc1cc(-c2ccc[nH]2)[nH]c1/C=C1\N=C(C)C(C(=O)NC(C)C)=C1C`, the figure is -9.67% (active); as for `O=C1c2ccccc2C(=O)N1CCCCNc1ccccc1`, 79.6% (inactive).
For `CC(C)c1ccc(C(C)C(=O)N(CC2=C(C(C)c3ccccn3)c3ccccc3C2)C(C)C)cc1` (centres undefined), the growth is 48.4% (inactive).
The same measure, in the same setting: as for `Cc1ccc(C)c(COc2cc(NC(=O)c3ccc4c(c3)OCO4)ccc2N(C)S(C)(=O)=O)c1`, the figure is -10.8% (active); as for `Cc1cc(NC(=O)c2ccc(C)c(Nc3nccc(-c4cccnc4)n3)c2)cc(-n2cnc(C)c2)c1`, 18.5% (inactive).
Same read-out and setting: to `COc1ccc(C2CC(c3cc(OC)c(OC)c(OC)c3)=NN2)cc1` (centres undefined) belongs 86.8% (inactive); to `CC1OC2CC(=O)OC2C2=C1C(=O)c1c(O)c3c(c(O)c1C2=O)C1CC(O)C3(O)C(C)O1` (centres undefined), -16.3% (active); to `Nc1ncc(-c2cnn(C3CCNCC3)c2)cc1-c1nc2ccccc2o1`, 27.1% (inactive).
Still for that read-out and setting: to `CCCCCCCCCCCC[n+]1c(C)cc(N)c2ccccc21` belongs -3.36% (active).
Take `COc1ccc(-c2nn(-c3cccc(Cl)c3)cc2/C=C2\NC(=S)N(c3ccc(Cl)cc3)C2=O)cc1`: the growth is 11.8% (inactive).
The same measure, in the same setting: to `COC(=O)CC[C@@H](C)[C@H]1CC[C@H]2[C@@H]3CC[C@@H]4C[C@H](O)CC[C@]4(C)[C@H]3C[C@H](O)[C@]12C` belongs 120% (inactive); to `O=C1NC(=O)c2c(CCCSc3nc4ccccc4c(=O)n3CCc3ccccc3)cccc21`, 65.8% (inactive).
Same read-out and setting: as for `Cc1ccc(C2=NN(c3ccc(S(C)(=O)=O)cc3)C(=O)CC2)cc1`, the figure is 47.8% (inactive); as for `CCOC(=O)Cn1c(=O)c2sc3ncccc3c2n2nnc(-c3ccccc3)c12`, 87.2% (inactive).
